Structures are written as SMILES. “And” between values parts separate entries of the source, which are not always exact repeats. Identical values can stand only once. The panel holds about 83,000 compounds, 20% with a hit somewhere; the sample as a whole holds those more often.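 For each line, cells grew in 96-well plates with the test compound present at a single concentration for 48 hours.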 Unmarked numbers belong to inactive results. The source made the active and inactive calls. How the source made its calls: active means growth percent below 10; inactive means the rest.

This experiment concerns HL-60(TB) leukemia. Briefly: NCI-60 one-dose screen, 48 h (100 = growth as untreated, 0 = no growth, -100 = all killed). As to conditions: 10 µM unless noted.
`Cc1nn(Cc2ccccc2)cc1C(=O)Nc1sc2c(c1C(N)=O)CCC(=O)C2`: the growth is -4.39% (active).

Take `COc1cccc2cc(-c3cc4ccccc4[nH]3)/c(=N/C(=S)Nc3ccccc3)oc12`: the growth is 101%.

`CNc1ccc(O)cc1`: the growth was 103% and 93%.

Consider `O=c1oc2cc(OS(=O)(=O)c3ccc(F)cc3)ccc2c2c1CCCCC2`, for which the growth is 60.6%.

For the compound `CCOC(=O)C1=C(N)Oc2c(sc3c(CC)cccc23)C1c1ccc(F)cc1` (stereo not given), the growth was 23.7%.

With `Nc1c(C(=O)Nc2ccc(Cl)cc2)cc(-c2nc3ccccc3s2)c(=O)n1NS(=O)(=O)c1ccc(Cl)cc1`, the growth was 100%.

Consider `COc1cc(NC(C)CCCN)c2nccc(C)c2c1OC` (stereo not given), for which the growth was -3.41% (active).

Consider `Cc1cccc(Cc2cnc(NC(=O)/C=C/c3ccco3)s2)c1`, for which the growth was -44.8% (active).

As to `O=C1/C(=C/c2ccccc2Br)COc2ccc(O)c(O)c21`, the growth is -9.04% (active).

As to `O=C(/C=C/c1cccc2ccccc12)c1ccc(NC(=O)c2ccccc2CN2C(=O)c3ccccc3C2=O)cc1`, the growth was 44%.

Consider `CCC(CC)C(=O)OC(C)COc1ccc(C(C)(C)C)cc1` (stereo not given), for which the growth is 104%.

Turning to `C1CCC([PH+](C2CCCCC2)C2CCCCC2[PH+](C2CCCCC2)C2CCCCC2)CC1.[Au].[CH-]1CCCCC1C1CCCC[N-]1` (stereo not given), the growth is -29.9% (active).

Regarding `Clc1ccc2c(c1)C(N1CCNCC1)=Nc1ccccc1O2`, the growth was 50.7%.

Consider `Oc1ccc(O)c(-[n+]2ccccc2)c1`, for which the growth was 101%.

As to `O=C1c2cc3c(cc2-c2c1c1cc(Cl)c(Cl)cc1c(=O)n2C[C@H](O)CO)OCO3`, the growth was -22.6% (active).

Take `COc1cc(C(=O)n2nc(-c3cc(OC)c(OC)c(OC)c3)nc2N)cc(OC)c1OC`: the growth was 67.7%.

`NC(N)=NCCCCCNc1noc(Cc2c[nH]c3cc(Br)ccc23)n1`: the growth was 44.9%.

Regarding `CC(=O)[C@@H]1CCC=C2CC[C@]3(C)[C@@H](CC[C@@H]4[C@@]5(C)CCCNC(C)(C)[C@@H]5CC[C@]43C)[C@H]21`, the growth is -12.3% (active).

As to `Nc1cccc(Nc2cc(S(=O)(=O)O)c(N)c3c2C(=O)c2ccccc2C3=O)c1`, the growth is 105%.

In the case of `N#CSCC1CC(O)(c2ccccc2)C(c2ccccc2)C(c2ccc(F)cc2)O1` (stereo not given), the growth is -24.7% (active).

Turning to `C[n+]1c2ccccc2c(NC2CCNCC2)c2[nH]c3ccccc3c21`, the growth is 61.4%.

Turning to `CCCCCCCCC(C)OC(=O)c1nn(C(C)=O)c2ccccc12` (stereo not given), the growth was 99.5%.

For the compound `ClCc1ccc(-c2ccc(Cn3cnc4c(Cl)nc(Cl)nc43)cc2)cc1`, the growth was -53.7% (active).

Turning to `COc1ccc(C2C(C#N)=C(N)Oc3n[nH]c(-c4cccs4)c32)cc1I` (stereo not given), the growth was 54.2%.

With `COc1ccc(Cn2cc3c(c2-c2ccccc2)CCc2cncnc2-3)cc1`, the growth was 15.2%.

As to `C[C@@H](Oc1cc(C(=O)Nc2ccc(C(=O)N3CCN(C)CC3)cc2)nnc1N)c1c(Cl)ccc(F)c1Cl`, the growth was 88.3%.

As to `CC1CN(c2oc(-c3ccccc3)nc2C#N)CC(C)O1` (stereo not given), the growth is 101%.

As to `O=C1CSC2=NCCN12`, the growth was 106% and 86.3%.

As to `CN(C)c1ccc(/C=C/C=N/NC(=O)c2cc(O)c(O)c(O)c2)cc1`, the growth is 84.2%.

Regarding `ClC1(Cl)C2CCCCCCC21` (stereo not given), the growth was 106%.

`CCS(=O)(=O)c1cc(=O)[nH]c(=O)[nH]1`: the growth was 117%.

Take `COc1cc2oc(-c3cccc(NC(=O)c4cccc(Br)c4)c3)cc(=O)c2c(OC)c1OC`: the growth was 65.5%.

On to `N#Cc1c(-c2cccs2)cc(-c2cccnc2)[nH]c1=O`, for which the growth was 97.6%.

For the compound `CC(=O)N(C)c1ccc(Nc2cc(C)[nH]c3ccc4ncnc4c23)cc1`, the growth was 21.3%.

`O=C1N(C2CCCCC2)C(=O)N1C1CCCCC1`: the growth is -16.2% (active).

For the compound `C=C(C[C@](O)(C(=O)/C=C/c1ccc(Cl)cc1)C(=O)OC)c1ccccc1`, the growth was 59.2%.

For `CCCCCCCCCCCC[N+]1(CCCCCCCCCCCC)CCCC(C)C1` (stereo not given), the growth was -79.5% (active).

`COc1ccc(-c2ccc(C)n2-c2ccc(-c3nc4ccccc4s3)cc2)cc1`: the growth was 53.5%.

In the case of `CC(C)C(=O)Nc1ccc([N+](=O)[O-])c(C(F)(F)F)c1`, the growth is 91.1% and 98.3%.

Take `CNC(=O)CN1CCC(Oc2cc3c(Nc4cccc(Cl)c4F)ncnc3cc2OC)CC1`: the growth was 86.9%.
